Assay [1] can be described thus: compounds binding Alexa647 anti-His antibody – biochemical, small-molecule microarray, 635 nm fluorescence, artefact control for SMM control protein annotation, primary screen (AID 1128).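 Further: score merges feature fluorescence with signal-to-noise for each printed compound spot.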 The settings on record: higher = more signal.
For assay [2], the system named is Human papillomavirus type 1a E7 protein (residues 1-88). Put plainly: HPV1a E7 small-molecule binders, primary screen, biochemical, small-molecule microarray, residues 1-88, 635 nm (AID 1129). The settings on record: small-molecule microarray binding, fluorescence 635 nm; higher = more signal.
Assay [3] concerns the target Focal adhesion kinase 1 (Homo sapiens) (UniProt Q05397). Put plainly: PTK2 protein binding on printed compound slides – biochemical, small-molecule microarray, 635/667 nm fluorescence, BSA, DTT, primary screen (AID 1130).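 Further: composite of spot emission at 667 nm and signal to noise over triplicate slides.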 Particulars: 635 nm fluorescence, higher = more signal.
For assay [4], the system named is Fibrinogen (Alexa647-labelled). Kind of assay: Alexa647-fibrinogen binding to printed small molecules – biochemical, small-molecule microarray, 635/667 nm fluorescence, artefact control for SMM control-protein annotation, profiling panel (AID 1131).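 Further: z-score merges 667 nm fluorescence with per-spot signal-to-noise over triplicate slides.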 Particulars: fibrinogen-A647 binding fluorescence, higher = more signal.
For assay [5], the target named is Follistatin (Homo sapiens) (UniProt P19883). Kind of assay: FST protein binding to printed compounds – biochemical, small-molecule microarray, 635/667 nm fluorescence, primary screen (AID 1132). Particulars: 635 nm fluorescence, higher = more signal.
Follistatin (Homo sapiens), sequence (P19883 whole entry, looked up): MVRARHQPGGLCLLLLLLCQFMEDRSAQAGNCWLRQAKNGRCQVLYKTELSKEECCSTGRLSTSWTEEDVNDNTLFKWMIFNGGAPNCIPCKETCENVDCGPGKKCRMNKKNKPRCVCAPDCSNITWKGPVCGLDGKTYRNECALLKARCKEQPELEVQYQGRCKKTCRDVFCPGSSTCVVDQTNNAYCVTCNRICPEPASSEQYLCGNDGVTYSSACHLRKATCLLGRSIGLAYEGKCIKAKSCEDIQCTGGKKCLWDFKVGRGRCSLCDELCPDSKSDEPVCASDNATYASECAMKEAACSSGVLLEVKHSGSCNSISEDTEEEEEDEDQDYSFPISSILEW
In assay [6] the target is Fibroblast growth factor 2 (Homo sapiens) (UniProt P09038). Put plainly: basic fibroblast growth factor binding to printed compounds – biochemical, small-molecule microarray, 635/667 nm fluorescence, primary screen (AID 1133). Particulars: FGF2, fluorescence 635/667, higher = more signal.
Fibroblast growth factor 2 (Homo sapiens), sequence (P09038 whole entry, looked up): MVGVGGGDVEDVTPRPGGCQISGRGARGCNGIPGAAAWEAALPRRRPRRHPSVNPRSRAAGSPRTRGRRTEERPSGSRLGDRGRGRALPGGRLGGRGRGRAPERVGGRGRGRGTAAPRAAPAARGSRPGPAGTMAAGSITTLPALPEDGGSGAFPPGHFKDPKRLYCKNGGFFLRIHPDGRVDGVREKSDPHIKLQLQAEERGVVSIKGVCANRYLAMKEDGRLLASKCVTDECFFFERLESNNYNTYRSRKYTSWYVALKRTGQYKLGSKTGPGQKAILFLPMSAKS
Assay [7] is described as follows: JC-1 mitochondrial potential readout, lung cancer cells – cell-based, A549, JC-1 fluorescence, basal, 24 h, 100 nL, profiling panel (AID 1138).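 Further: A549 lung adenocarcinoma cells under basal conditions with no added stimulus; test concentration not given here.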 Particulars: higher = more signal.
Assay [8] has as its system Lefty1. Kind of assay: Lefty1 protein binding to printed compounds – biochemical, small-molecule microarray, 635/667 nm fluorescence, primary screen (AID 1139). The settings on record: fluorescence 635/667, higher = more signal.
The test system of assay [9] is wheat germ agglutinin (Triticum aestivum), Alexa647-labelled. Put plainly: Alexa647-WGA lectin binding to printed small molecules – biochemical, small-molecule microarray, 635/667 nm fluorescence, artefact control for SMM control-protein annotation, profiling panel (AID 1140).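 Further: score merges 667 nm feature emission with signal to noise over triplicate slides.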 Particulars: WGA-A647 binding, 635 nm fluorescence, higher = more signal.
In assay [10] the target is Luciferin 4-monooxygenase (Photinus pyralis) (UniProt P08659). Kind of assay: inhibition of purified Photinus pyralis luciferase – biochemical, luminescence, purified enzyme, 2006 set, primary screen (AID 1141).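 Further: cell-free assay with purified firefly luciferase at 100 ng per well in PBS; test concentration not given here.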 Particulars: purified firefly luciferase, SteadyGlo luminescence, 30 min; higher = more signal, called active from +8 up or from −8 down.
Luciferin 4-monooxygenase (Photinus pyralis), sequence (P08659 whole entry, looked up): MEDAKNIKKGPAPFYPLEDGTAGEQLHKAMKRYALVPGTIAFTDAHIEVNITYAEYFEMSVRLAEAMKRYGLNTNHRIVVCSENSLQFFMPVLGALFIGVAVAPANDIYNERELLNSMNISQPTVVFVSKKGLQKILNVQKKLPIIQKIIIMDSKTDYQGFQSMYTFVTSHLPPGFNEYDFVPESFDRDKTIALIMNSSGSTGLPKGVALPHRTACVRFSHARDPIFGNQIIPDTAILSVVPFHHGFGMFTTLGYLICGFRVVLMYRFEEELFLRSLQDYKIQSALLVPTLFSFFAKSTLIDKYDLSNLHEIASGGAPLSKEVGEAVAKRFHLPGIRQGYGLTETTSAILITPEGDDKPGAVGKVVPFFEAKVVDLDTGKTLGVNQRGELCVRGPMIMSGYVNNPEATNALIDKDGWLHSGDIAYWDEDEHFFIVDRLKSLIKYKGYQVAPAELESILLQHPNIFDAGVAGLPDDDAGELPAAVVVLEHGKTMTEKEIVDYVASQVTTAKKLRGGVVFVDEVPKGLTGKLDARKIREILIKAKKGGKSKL
In assay [11] the test system is Wnt5a (protein binding on small-molecule microarray). Put plainly: small molecules binding Wnt5a protein – biophysical, small-molecule microarray, 635/667 nm fluorescence, primary screen (AID 1142).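 Further: fluorescence read at 667 nm with signal to noise per printed feature.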 Particulars: 635 nm fluorescence, higher = more signal.
Assay [12] in a line: ATP-based viability of Huh7 replicon cells – cell-based, CellTiter-Glo luminescence, basal, 48 h, cytotoxicity control for HCV replication inhibitor project, primary screen (AID 1143).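 Further: Huh7 hepatoma cells carrying a hepatitis C replication reporter with no stimulus; test concentration not given here.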 The settings on record: higher = more signal, called active from +8 up or from −8 down.
The nature of assay [13]: Pseudomonas biofilm growth suppression – PAO1 strain, BacTiter-Glo luminescence, LB-PBS, primary screen (AID 1144). Particulars: P. aeruginosa PAO1 biofilm, 12 h, higher = more signal.
Assay [14] in a line: basal CRE-LacZ reporter activity in PC12 – cell-based, unstimulated, primary screen (AID 1145). Particulars: no forskolin, luminescence, 4.5 h, higher = more signal, called active from +8 up or from −8 down.
A short description of assay [15]: forskolin-driven CRE-LacZ activity in PC12 – cell-based, CRE-LacZ reporter, forskolin-stimulated, primary screen (AID 1146).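 Further: PC12 cells with 6xCRE LacZ reporter stimulated by forskolin 10 µM; beta-galactosidase reporter signal reflecting CREB driven transcription.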 Particulars: luminescence, 4.5 h, higher = more signal, called active from +8 up or from −8 down.
The target of assay [16] is Streptavidin (Streptomyces avidinii) (UniProt P22629). Kind of assay: compounds binding control protein streptavidin – biophysical, small-molecule microarray, 635/667 nm fluorescence, artefact control for SMM compound annotation, primary screen (AID 1147).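 Further: signal reflects streptavidin binding to arrayed compounds as a control protein.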 The settings on record: higher = more signal.
Streptavidin (Streptomyces avidinii), sequence (P22629 whole entry, looked up): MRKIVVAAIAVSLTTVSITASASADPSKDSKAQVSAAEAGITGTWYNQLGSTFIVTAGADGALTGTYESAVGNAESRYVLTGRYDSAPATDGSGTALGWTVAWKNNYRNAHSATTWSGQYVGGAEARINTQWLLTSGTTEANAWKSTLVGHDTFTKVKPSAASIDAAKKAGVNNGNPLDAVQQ
A short description of assay [17]: probe aInhba binding on compound microarray – biochemical, small-molecule microarray, 635/667 nm fluorescence, primary screen (AID 1148).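 Further: score merges 667nm spot fluorescence with signal-to-noise for antibody binding to printed compounds.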 Particulars: higher = more signal.
The target of assay [18] is Torsin-1A (Homo sapiens) (UniProt O14656). Put plainly: TOR1A wild-type binding on microarray – cell lysate, small-molecule microarray, lysate, 635/667 nm, primary screen (AID 1149). The settings on record: COS7 hTOR1A-WT lysate, 635 nm fluorescence, higher = more signal.
Torsin-1A (Homo sapiens), sequence (O14656 whole entry, looked up): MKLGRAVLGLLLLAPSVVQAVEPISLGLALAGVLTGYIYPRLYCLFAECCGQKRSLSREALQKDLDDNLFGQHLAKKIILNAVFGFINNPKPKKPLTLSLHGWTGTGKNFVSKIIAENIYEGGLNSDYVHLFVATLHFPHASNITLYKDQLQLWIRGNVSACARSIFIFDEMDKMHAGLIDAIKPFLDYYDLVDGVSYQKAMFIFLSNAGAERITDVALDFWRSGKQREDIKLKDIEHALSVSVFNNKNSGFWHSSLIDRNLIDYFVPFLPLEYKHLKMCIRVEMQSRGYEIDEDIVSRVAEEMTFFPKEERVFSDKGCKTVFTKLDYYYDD
Assay [19] shares this target. Kind of assay: torsin A mutant lysate binding on microarrays – cell lysate, small-molecule microarray, COS7 lysate, 635/667 nm fluorescence, primary screen (AID 1150).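 Further: score pools 667 nm emission and signal to noise measuring lysate protein binding.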 Particulars: COS7 hTOR1A mutant lysate, 635 nm fluorescence, higher = more signal.
Assay [20] concerns Sonic hedgehog protein (Shh). Put plainly: Sonic hedgehog microarray binding compounds – biochemical, small-molecule microarray, 635/667 nm fluorescence, primary screen (AID 1151).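 Further: Shh protein binding to compounds spotted on small-molecule microarray slides; score combines spot fluorescence intensity with signal-to-noise across triplicate slides.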 The settings on record: 635 nm fluorescence, higher = more signal.

Activity calls are given as the source filed them. Unless noted, how the calls were made is not given here.

Focal adhesion kinase 1 (Homo sapiens), sequence (Q05397 whole entry, looked up): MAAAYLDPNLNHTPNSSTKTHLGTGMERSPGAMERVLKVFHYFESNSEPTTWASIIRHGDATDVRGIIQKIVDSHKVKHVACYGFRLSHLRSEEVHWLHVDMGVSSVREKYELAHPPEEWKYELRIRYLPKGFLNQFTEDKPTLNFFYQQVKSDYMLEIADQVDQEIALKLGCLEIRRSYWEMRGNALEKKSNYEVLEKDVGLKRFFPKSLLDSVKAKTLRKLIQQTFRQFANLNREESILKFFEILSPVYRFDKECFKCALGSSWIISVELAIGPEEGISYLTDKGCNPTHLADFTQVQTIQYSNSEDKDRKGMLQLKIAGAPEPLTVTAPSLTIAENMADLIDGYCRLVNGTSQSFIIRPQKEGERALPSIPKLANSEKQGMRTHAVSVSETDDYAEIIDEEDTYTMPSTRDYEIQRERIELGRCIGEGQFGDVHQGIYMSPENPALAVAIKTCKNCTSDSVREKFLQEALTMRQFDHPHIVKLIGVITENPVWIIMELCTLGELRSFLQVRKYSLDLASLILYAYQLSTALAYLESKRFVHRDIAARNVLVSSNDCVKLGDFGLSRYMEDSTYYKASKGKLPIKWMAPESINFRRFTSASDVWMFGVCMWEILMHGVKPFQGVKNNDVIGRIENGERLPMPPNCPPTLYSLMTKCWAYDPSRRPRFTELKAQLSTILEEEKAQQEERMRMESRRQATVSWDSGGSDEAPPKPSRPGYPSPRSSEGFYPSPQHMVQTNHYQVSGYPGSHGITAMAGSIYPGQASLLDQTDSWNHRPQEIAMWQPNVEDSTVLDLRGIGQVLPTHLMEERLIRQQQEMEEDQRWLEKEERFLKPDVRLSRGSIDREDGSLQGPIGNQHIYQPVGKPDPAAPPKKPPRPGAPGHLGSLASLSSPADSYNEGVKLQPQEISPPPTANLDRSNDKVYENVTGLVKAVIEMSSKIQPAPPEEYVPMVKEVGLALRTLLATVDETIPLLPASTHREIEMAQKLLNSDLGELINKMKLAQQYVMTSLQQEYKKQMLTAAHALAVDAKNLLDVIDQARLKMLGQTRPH

Turning to `CC(C)(C)OC(=O)CC[C@@]1(C(=O)O)N=C(c2ccc(OCCCO)cc2)O[C@@H]1c1ccccc1N=[N+]=[N-]`, the composite z-score was 1.5 in assay [1]; 0.826 in assay [2]; 2.08 in [3]; 0.482 in assay [4]; 0.589 in [5]; -0.349 in [6]. Moreover, the composite z-score was -0.666 in [8]; 1.28 in assay [9]; 0.52 in assay [11]; 1.01 in assay [16]; 0.179 in [17]; 1.21 in assay [18]. Besides, the composite z-score in [19] is 1.22; in [20], -0.905. The z-score in assay [7] is -1.49; in assay [10], -12.1 (active); in assay [12] it was 0.0429 (inactive); in assay [13], 0.561 (inactive); in [14], -0.183 (inactive); in [15] it was -0.406 (inactive).

Regarding `COC(=O)C(CC#Cc1ccc2c(c1)[C@]1(C(=O)N2)[C@H](C(=O)NC[C@H](O)c2ccccc2)[C@H]2C(=O)O[C@H](c3ccccc3)[C@H](c3ccccc3)N2[C@@H]1c1ccc(OCCO)cc1)C(=O)OC`, the composite z-score in [1] was 1.5; in assay [2] it was 1.21; in [3], 0.538; in [4], 0.957; in [5], 1.25; in [6] it was 0.937. In addition, the composite z-score in [8] was 1.69; in assay [9] it was 1.21; in assay [11], 1.08; in [16], 2.55; in assay [17], 0.859; in assay [18], 1.69. Besides, the composite z-score in assay [19] is 1.09; in assay [20] it was 1.6. Besides, the z-score was -1.32 in [7]; -1.83 (inactive) in assay [10]; -1.02 (inactive) in assay [12]; -0.419 (inactive) in [13]; 0.0653 (inactive) in [14]; -0.291 (inactive) in [15].

As for `COCC1=C2[C@@H](CCc3ccccc3)OB(O)C[C@@H]2[C@@H]2C(=O)N(Cc3ccccc3)C(=O)[C@@H]2C1`, the composite z-score was -0.0926 in assay [1]; -0.147 in assay [2]; -0.138 in [3]; 1 in assay [4]; 0.193 in [5]; -0.0119 in assay [6]. Further, the composite z-score in assay [8] was 0.261; in [9] it was 0.397; in assay [11] it was 0.278; in assay [16], 0.0569; in [17], -0.152; in assay [18], -0.427. Also, the figures for the composite z-score in assay [19] and in assay [20] were 0.0316 and 0.333, respectively. In addition, the z-score in assay [7] is 0.092; in [10], -0.683 (inactive); in assay [12], 0.0597 (inactive); in [13], 1.07 (inactive); in [14], 0.663 (inactive); in assay [15], -0.0777 (inactive).

Turning to `CC(C)N1C(=O)[C@@]2(c3ccc([N+](=O)[O-])cc3)CC(=O)N(CC34CC5CC(CC(C5)C3)C4)[C@@H]2c2ccc(CO)cc21`, the composite z-score in assay [1] is -0.193; in [2], -1.05; in assay [3] it was -0.553; in [4] it was -1.1; in assay [5], 0.0163; in assay [6] it was -0.934. Also, the composite z-score is 0.0347 in assay [8]; 1.23 in [9]; -0.61 in assay [11]; -0.842 in assay [16]; 0.195 in assay [17]; -1.81 in assay [18]. In addition, the composite z-score in assay [19] was -0.858; in [20] it was 0.453. The z-score was 0.58 in assay [7]; -0.322 (inactive) in [10]; -0.36 (inactive) in assay [12]; -0.292 (inactive) in [13]; 0.452 (inactive) in assay [14]; -0.41 (inactive) in assay [15].

Consider `CC(C)C(=C=CC[C@H](O)c1cccc(OCCO)c1)C[C@H](O)COCc1ccccc1`, for which the composite z-score in assay [1] stood at 0.366; in assay [2] it was 0.165; in assay [3], 0.107; in assay [4], 0.637; in assay [5], 0.235; in assay [6], 0.562. Besides, the composite z-score in [8] was 0.554; in assay [9] it was -0.0699; in [11], 0.148; in assay [16], 1.24; in assay [17], 0.167; in [18], 1.03. The composite z-score in assay [19] amounted to 0.33; in assay [20], 2.09. For the same molecule, the z-score in [7] is -0.241; in assay [10], 0.209 (inactive); in assay [12], -0.33 (inactive); in assay [13], -0.457 (inactive); in assay [14] it was 1.82 (inactive); in assay [15] it was 0.526 (inactive).
